# In PubChem BioAssay (NCI):
# About 83,000 compounds went through this panel and 20% of them were active in at least one assay; those are over-represented in the sample as a whole.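 The endpoint reported here, percent growth, reads 100 for growth as untreated, 0 for no net growth and -100 for all cells dead.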 Unmarked numbers belong to inactive results. Activity calls are given as the source filed them. Rule for the calls: active = growth percent below 10; inactive = the rest.
# Test system: HS 578T breast
# Experiment: NCI-60 one-dose screen, 48 h (100 = growth as untreated, 0 = no growth, -100 = all killed)
# Settings: 10 µM
row,SMILES,growth
1,O=C(CS(=O)(=O)c1oc(-c2ccc(Cl)cc2)nc1S(=O)(=O)c1ccc(Cl)cc1)N1CCOCC1,76%
2,COc1ccc(C=CC(=O)c2ccc(-n3c(C)nc4c(cnn4-c4ccccc4)c3=O)cc2)cc1,85.5%
3,O=C1Nc2ccc(Cl)cc2/C1=C/c1cccc(OCc2ccccc2)c1,6.44% (active)
4,CN(C)c1ccc(/C=C/C(=O)c2ccc(NC(=O)CN3C(=O)NC(C)(c4ccccc4)C3=O)cc2)cc1 (configuration not stated),78%
5,COc1cccc(C(N)=Nc2ccc(OCCCCCCn3cncn3)cc2)c1,26.4%
6,CN1CCN(Cc2ccc(C(=O)Nc3cccc(Nc4ccc5cc(O)ccc5n4)c3)cc2C(F)(F)F)CC1,-2.79% (active)
7,Nc1nnc(-c2c[nH]c3ccc(F)cc23)c(-c2c[nH]c3ncccc23)n1,29.1%
8,C/C(=C\CC/C=C(\C)CC/C=C(\C)CC[C@@H](O)C(C)(C)O)CC/C=C(\C)CC[C@@H](O)C(C)(C)O,39%
9,Cc1ccc(-c2ccc(SCC(=O)Nc3ccc(Cl)c(C(F)(F)F)c3)nn2)cc1,15.7%
10,CN1CCN(c2ccc(Nc3nc(NCCCNC(=O)c4ccc(F)cc4)c4sccc4n3)cc2)CC1,84.1%
11,C#Cc1ccc(S(=O)(=O)Nc2cccc(-c3csc(NC(C)=O)n3)c2)cc1,83.6%

# Test system: NCI/ADR-RES ovarian
# Experiment: as above
# Settings: 10 µM
row,SMILES,growth
1,CCOc1ccc(Nc2nc3ccccc3nc2Nc2ccc(OCC)cc2)cc1,65%
2,O=c1cc(-c2ccccc2)oc2cc(OCCCCNCc3ccccc3)cc(O)c12,-68.4% (active)
3,Cc1ccc(C(C)C)cc1NC(=O)c1ccccc1N(C)C,74.6%
4,CCCCSc1nc(Nc2ccc(/C(C)=N/NC(N)=S)cc2)c(C#N)c(-c2ccc(F)cc2)n1,37.5%
5,O=C(c1ccc(Cl)cc1)C1[C@H](c2ccccc2Br)[C@@H](c2ccccc2)NC12C(=O)Nc1ccccc12 (some centres not stated),-70% (active)
6,CC(=O)c1ccc(NC(=O)NCn2c(=O)[nH]c3ccccc3c2=O)cc1,107%
7,[2H]C([2H])([2H])Oc1ccc2ncc(C#Cc3cncc(C(=O)Nc4ccc(CN5CCN(C)CC5)c(C(F)(F)F)c4)c3)n2n1,-68% (active)
8,O=C1Nc2cc(Cl)ccc2/C1=C/c1ccc(OCc2ccc(Br)cc2F)cc1,-71% (active)
9,C[C@H]1[C@H](C)CC[C@]2(COC(=O)CCC(=O)NCC#CCN3CCNCC3)CC[C@]3(C)C(=CC[C@@H]4[C@@]5(C)CCCNC(C)(C)[C@@H]5CC[C@]43C)[C@H]12,66.9%
10,COc1ccc2nc(Cl)c(-c3cc(-c4ccccc4)nc(N)n3)cc2c1,-43.1% (active)
11,COc1ccc(CN2[C@H](C(=O)NCCCCCCC(=O)NO)Cc3c([nH]c4ccccc34)[C@H]2C2CC2)cc1,61.9%
12,CN1CCN(c2ccc(Nc3nc(NCCCNC(=O)c4ccccc4)c4sccc4n3)cc2)CC1,82.3%
13,C=C1CC[C@H](C(=C)C)[C@H]2C=C(C)C(=O)C3=C(C(=O)[C@@](C)(O)C3)[C@H]12,-31.1% (active)
14,COc1ccc(N(C)c2cc(C#N)nc3ccccc23)cc1N,-31.7% (active)
15,COc1ccc(C(C)=C(c2ccc(OCCCN(C)C)cc2)c2ccc(OCCCN(C)C)cc2)cc1,-96.6% (active)
16,CC1(c2ccccc2)NC(=O)N(CC(=O)Nc2ccc(C(=O)/C=C/c3ccc(Cl)cc3)cc2)C1=O (configuration not stated),48.9%
17,COC[C@@H](CC(C)C)N=C1N/C(=C\c2ccc3ncsc3c2)C(=O)N1C,0.43% (active)
18,O=C(CSc1ccc(-c2ccc(Cl)cc2)nn1)Nc1ccc(Cl)c(C(F)(F)F)c1,27.9%

row,SMILES,growth
1,Cc1ccc(NC(=O)NCn2c(=O)[nH]c3ccccc3c2=O)cc1,70.7%
2,Cc1cc(C)cc(Oc2cccc(-c3c(C)nnn3C3CCN(CCN(C)C)CC3)n2)c1,32.4%
3,CC(=O)NCC1=C(C)C=C2C(=O)[C@](C)(O)C3(CC3)C(C)=C21,-46.1% (active)
4,O=C(Nc1ccc(OCC(=O)c2ccccc2)cc1)Nc1ccc(Cl)c(C(F)(F)F)c1,18.5%
5,CCOC(=O)c1c(CSc2ccccc2)n(C)c2cc(CN(C)C)c(O)c(CN(C)C)c12,76.4%
6,Cc1ccc(-c2cc(-c3cc4ccccc4nc3Cl)[nH]c(=O)n2)cc1,-38.8% (active)
7,COc1ccc([C@H]2C(C(=O)c3ccc(Cl)cc3)C3(N[C@@H]2c2ccccc2)C(=O)Nc2ccc(Br)cc23)cc1 (some centres not stated),-27.2% (active)
8,O=C(CS(=O)(=O)c1oc(-c2ccc(Cl)cc2)nc1S(=O)(=O)c1ccc(Cl)cc1)N1CCOCC1,28.2%
9,COc1ccc(C=CC(=O)c2ccc(-n3c(C)nc4c(cnn4-c4ccccc4)c3=O)cc2)cc1,62.3%
10,O=C1Nc2ccc(Cl)cc2/C1=C/c1cccc(OCc2ccccc2)c1,8.34% (active)
11,CN(C)c1ccc(/C=C/C(=O)c2ccc(NC(=O)CN3C(=O)NC(C)(c4ccccc4)C3=O)cc2)cc1 (configuration not stated),86.6%
12,COc1cccc(C(N)=Nc2ccc(OCCCCCCn3cncn3)cc2)c1,13.5%
13,CN1CCN(Cc2ccc(C(=O)Nc3cccc(Nc4ccc5cc(O)ccc5n4)c3)cc2C(F)(F)F)CC1,28.6%
14,Nc1nnc(-c2c[nH]c3ccc(F)cc23)c(-c2c[nH]c3ncccc23)n1,101%
15,C/C(=C\CC/C=C(\C)CC/C=C(\C)CC[C@@H](O)C(C)(C)O)CC/C=C(\C)CC[C@@H](O)C(C)(C)O,30.2%
16,Cc1ccc(-c2ccc(SCC(=O)Nc3ccc(Cl)c(C(F)(F)F)c3)nn2)cc1,-23.5% (active)
17,CN1CCN(c2ccc(Nc3nc(NCCCNC(=O)c4ccc(F)cc4)c4sccc4n3)cc2)CC1,76.2%
18,C#Cc1ccc(S(=O)(=O)Nc2cccc(-c3csc(NC(C)=O)n3)c2)cc1,70.8%
